Where a chain is given by its changes, count along the chain named.

Test in all cases: yeast three-hybrid, YBZ-1, SC-Leu-His + 0.5 mM 3-AT, 4 days
Common to all, as to conditions: tags: N-Gal4 AD-HA kept; label: inside an RPR1-promoter hybrid RNA with tandem MS2 sites; ssRNA

One assay deals with PUM1 PUF domain R5-SLH (Homo sapiens, UniProt Q14671 828-1176, C1007S;R1008L;Q1011H). The procedure, abridged:
(§1)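 Pumilio-1 PUF domain libraries, randomized (NNK) at the three base-contacting residues of each repeat, were co-expressed with matching RNA elements from a centromeric plasmid in strain YBZ-1 (LexA–MS2 coat fusion, HIS3 reporter). Transformants were plated on SC-Leu (input) and SC-Leu-His + 0.5 mM 3-AT (selection) for four days, and repeat regions were PCR-amplified and Illumina-sequenced. The interaction score is the log2 change in variant frequency from input to selection, with pseudocount 1 where absent.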

A further assay concerns the target PUM1 PUF domain R1-KAR (Homo sapiens, UniProt Q14671 828-1176, S863K;R864A;Q867R). The procedure, abridged: as §1
Another assay deals with PUM1 PUF domain R4-ACC (Homo sapiens, UniProt Q14671 828-1176, N971A;H972C;Q975C). Summed up:
as §1

The target in another assay is T1, PUM1 PUF domain R6-TFT (Homo sapiens, UniProt Q14671 828-1176, N1043T;Y1044F;Q1047T).
T1 sequence: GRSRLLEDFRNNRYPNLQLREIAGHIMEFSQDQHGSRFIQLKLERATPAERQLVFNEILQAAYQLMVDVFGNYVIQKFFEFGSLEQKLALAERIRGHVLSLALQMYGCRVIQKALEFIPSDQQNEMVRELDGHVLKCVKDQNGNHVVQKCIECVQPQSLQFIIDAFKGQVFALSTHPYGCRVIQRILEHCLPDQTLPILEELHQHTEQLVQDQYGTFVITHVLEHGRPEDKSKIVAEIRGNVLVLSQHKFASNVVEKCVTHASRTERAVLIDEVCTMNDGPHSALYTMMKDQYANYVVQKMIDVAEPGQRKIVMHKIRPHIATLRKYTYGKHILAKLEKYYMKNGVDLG
The procedure, abridged: as §1

The target of another assay is PUM1 PUF domain R4-PYT (Homo sapiens, UniProt Q14671 828-1176, N971P;H972Y;Q975T). The procedure, abridged:
as §1

The target of another assay is PUM1 PUF domain R5-FFV (Homo sapiens, UniProt Q14671 828-1176, C1007F;R1008F;Q1011V). The procedure, abridged:
as §1

The next assay concerns the target PUM1 PUF domain R4-WSA (Homo sapiens, UniProt Q14671 828-1176, N971W;H972S;Q975A). The procedure, abridged: as §1
The next assay has as its target PUM1 PUF domain R5-RYK (Homo sapiens, UniProt Q14671 828-1176, C1007R;R1008Y;Q1011K). Summed up: as §1
The next assay addresses PUM1 PUF domain R4-TNG (Homo sapiens, UniProt Q14671 828-1176, N971T;H972N;Q975G). Summed up: as §1
For another assay, the target named is PUM1 PUF domain R4-HRV (Homo sapiens, UniProt Q14671 828-1176, N971H;H972R;Q975V). The procedure, abridged: as §1
Another assay concerns the target PUM1 PUF domain R4-LHS (Homo sapiens, UniProt Q14671 828-1176, N971L;Q975S). Summed up: as §1
A further assay addresses PUM1 PUF domain R1-KGQ (Homo sapiens, UniProt Q14671 828-1176, S863K;R864G). The procedure, abridged: as §1
For the next assay, the target named is PUM1 PUF domain R8-CYP (Homo sapiens, UniProt Q14671 828-1176, N1122C;Q1126P). Summed up: as §1
For a further assay, the target named is PUM1 PUF domain R8-MYW (Homo sapiens, UniProt Q14671 828-1176, N1122M;Q1126W). The procedure, abridged: as §1
The next assay has as its target T2, PUM1 PUF domain R6-TWV (Homo sapiens, UniProt Q14671 828-1176, N1043T;Y1044W;Q1047V).
T2 sequence: T1 sequence with F217W, T220V
Summed up: as §1

Turning to “GGCUAGAACUAGUGGAUCCCCCGGCGCCCGGCGGCUCGAGCCCGGGUAAGUGUGAAUAGUCUGCAUGCCGCCGGGCGCCAUGCCUGCAGGUCGACUCUAGAAAACAUG”, the binding signal in the assay with PUM1 PUF domain R5-SLH is 3.2 log2 enrichment (interaction score).
Regarding “GGCUAGAACUAGUGGAUCCCCCGGCGCCCGGCGGCUCGAGCCCGGGUAAGUGUAAAUAGUCUGCAUGCCGCCGGGCGCCAUGCCUGCAGGUCGACUCUAGAAAACAUG”, the binding signal with PUM1 PUF domain R1-KAR was 2.23 log2 enrichment (interaction score); in the assay with PUM1 PUF domain R4-ACC, 2.56 log2 enrichment (interaction score); with PUM1 PUF domain R6-TFT, 3.71 log2 enrichment (interaction score); with PUM1 PUF domain R4-PYT it was 4.57 log2 enrichment (interaction score); with PUM1 PUF domain R5-FFV, 2.23 log2 enrichment (interaction score); with PUM1 PUF domain R4-WSA it was 1.33 log2 enrichment (interaction score). In addition, in the assay with PUM1 PUF domain R5-RYK, the binding signal was 3.8 log2 enrichment (interaction score).
For “GGCUAGAACUAGUGGAUCCCCCGGCGCCCGGCGGCUCGAGCCCGGGUAAGUGUAUAUAGUCUGCAUGCCGCCGGGCGCCAUGCCUGCAGGUCGACUCUAGAAAACAUG”, the binding signal in the assay with PUM1 PUF domain R4-TNG is 2.66 log2 enrichment (interaction score); with PUM1 PUF domain R4-HRV, 2.89 log2 enrichment (interaction score); with PUM1 PUF domain R4-PYT it was 7.53 log2 enrichment (interaction score); in the assay with PUM1 PUF domain R4-LHS it was 3.86 log2 enrichment (interaction score); in the assay with PUM1 PUF domain R4-WSA, 2.96 log2 enrichment (interaction score).
Take “GGCUAGAACUAGUGGAUCCCCCGGCGCCCGGCGGCUCGAGCCCGGGUAAGUGUAAAUGGUCUGCAUGCCGCCGGGCGCCAUGCCUGCAGGUCGACUCUAGAAAACAUG”: the binding signal with PUM1 PUF domain R1-KGQ was 2.56 log2 enrichment (interaction score).
In the case of “GGCUAGAACUAGUGGAUCCCCCGGCGCCCGGCGGCUCGAGCCCGGGUAAGUGUACAUAGUCUGCAUGCCGCCGGGCGCCAUGCCUGCAGGUCGACUCUAGAAAACAUG”, the binding signal was 0.22 log2 enrichment (interaction score) with PUM1 PUF domain R4-TNG, 1.98 log2 enrichment (interaction score) in the assay with PUM1 PUF domain R4-HRV, 6.02 log2 enrichment (interaction score) with PUM1 PUF domain R4-PYT and 2.8 log2 enrichment (interaction score) with PUM1 PUF domain R4-WSA.
As to “GGCUAGAACUAGUGGAUCCCCCGGCGCCCGGCGGCUCGAGCCCGGGUAAGCGUAAAUAGUCUGCAUGCCGCCGGGCGCCAUGCCUGCAGGUCGACUCUAGAAAACAUG”, the binding signal is 4.27 log2 enrichment (interaction score) with PUM1 PUF domain R8-CYP and 2.44 log2 enrichment (interaction score) with PUM1 PUF domain R8-MYW.
Take “GGCUAGAACUAGUGGAUCCCCCGGCGCCCGGCGGCUCGAGCCCGGGUAAGUGAAAAUAGUCUGCAUGCCGCCGGGCGCCAUGCCUGCAGGUCGACUCUAGAAAACAUG”: in the assay with PUM1 PUF domain R6-TWV, the binding signal was 2.6 log2 enrichment (interaction score).

Values taken from publication PMC8384837, “Expanding the binding specificity for RNA recognition by a PUF domain”.
